Results: PubChem BioAssay AID1851 (National Center for Advancing Translational Sciences (NCATS), 2009)
Screen size: about 16,000 compounds; about 5,100 (32%) were called active. Roughly 25% stayed inconclusive and do not appear here. The list shows a part of the results. Unmarked numbers belong to inactive results. Calls follow the shape of the dose curve; as a rule, active = well fitted curve in the direction sought with a large enough effect; inconclusive = small, poorly fitted or top-dose-only effect, or effect the other way; inactive = no such curve, though single readings can be large or run the other way.

molecular target: Cytochrome P450 3A4 (Homo sapiens) (UniProt P08684); assay: Cytochrome panel assay with activity outcomes; conditions: recombinant CYP, pro-luciferin dealkylation, luminescence, p450-cyp3a4; series mostly up to 57.1 µM
Sequence (P08684 whole entry, looked up): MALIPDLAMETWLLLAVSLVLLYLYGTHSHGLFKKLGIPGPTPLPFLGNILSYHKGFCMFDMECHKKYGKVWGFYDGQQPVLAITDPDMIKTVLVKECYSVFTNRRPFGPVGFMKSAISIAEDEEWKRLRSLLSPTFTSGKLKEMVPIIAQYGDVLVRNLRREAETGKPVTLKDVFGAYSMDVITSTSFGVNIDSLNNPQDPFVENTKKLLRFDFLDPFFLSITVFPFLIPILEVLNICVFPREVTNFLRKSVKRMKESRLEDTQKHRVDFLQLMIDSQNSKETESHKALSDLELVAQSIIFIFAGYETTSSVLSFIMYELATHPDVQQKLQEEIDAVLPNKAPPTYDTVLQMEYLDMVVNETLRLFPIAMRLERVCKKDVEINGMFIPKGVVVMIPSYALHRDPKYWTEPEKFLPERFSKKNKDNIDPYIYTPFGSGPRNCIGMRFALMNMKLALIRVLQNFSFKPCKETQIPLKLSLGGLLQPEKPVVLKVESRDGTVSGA
% is scaled to controls: 0 for no effect and ±100 for the full control effect.

SMILES | AC50 | activity, negative = inhibition
Cc1nc(S(=O)(=O)NC2CCCCC2)c(C#N)c(C)c1Cl | 7.94 µM (active) | –
O=C(Nc1cccc(F)c1)N1CCCC2(CCN(S(=O)(=O)c3ccccc3)CC2)C1 | 12.6 µM (active) | –
COc1ccccc1NC(=O)C(C/C=C(\C)Cl)C(C)=O (configuration not stated) | 14.1 µM (active) | –
C=CCN=C(NC#N)SCc1ccccc1 | – | -3.62% [at 2.29 µM]
Cc1ccc(SCN2CCCCC2)cc1 (tested in a mixture with another compound) | – | -20% [at 11.4 µM]
Cc1cccc(C2NC(=O)c3c(sc(C)c3C)N2)c1O (configuration not stated) | 12.6 µM (active) | –
Cc1nn(Cc2ccc(Cl)cc2Cl)c(C)c1NC(=O)c1sc2ccccc2c1Cl | 7.08 µM (active) | –
O=C(/C=C/c1ccccc1)N1CCN(Cc2nc3ccccc3c(=O)[nH]2)CC1 | inactive | –
COC(=O)N1CCC2(CCN(C(=O)Nc3cccc(F)c3)CC2)CC1 | inactive | –
COC(=O)C(NC(=O)c1ccc(F)cc1)(Nc1ncc(S(=O)(=O)c2ccc([N+](=O)[O-])cc2)s1)C(F)(F)F (configuration not stated) | 5.01 µM (active) | –
CSc1nc(-c2ccc(C)cc2)[nH]c1S(=O)(=O)c1ccccc1 | 28.2 µM (active) | –
Cc1cc2c(nc1C)CCCN2CC(O)CN1CCCc2nc(C)c(C)cc21 | – | -8.33% [at 11.4 µM]
OCCNc1ncnc2c1ncn2[C@@H]1O[C@@H](CO)[C@H](O)[C@@H]1O | – | -9.88% [at 11.4 µM]
Cc1cc(C)c(C#N)c(SCC(=O)C(C)(C)C)n1 | – | -0.356% [at 2.29 µM]
COC(=O)[C@@H]1C[C@H]1[C@@H](NC(=O)c1cc(C)nn1C)c1ccccc1 | 10 µM (active) | –
CSc1nc2ccccc2cc1/C=C(\C#N)c1ccc(Cl)cc1Cl | – | 25.6% [at 11.4 µM]
COC(=O)c1cc(/C=C/c2ccccc2)on1 | – | -3.05% [at 2.29 µM]
COc1ccccc1S(=O)(=O)Nc1ccc(-c2nnc3n2CCCCC3)cc1 | 14.1 µM (active) | –
NS(=O)(=O)c1ccc(N=C2C(=O)Nc3ccccc32)cc1 | – | -12.5% [at 11.4 µM]
NCCCCC(=O)O | inactive | –
COc1ccc(C(=O)N2CCC3(CCCN(Cc4ccncc4)C3)CC2)cc1 | 7.94 µM (active) | –
COc1ccc(NC2=NC(=S)N(c3ccc(C)cc3)C23CCCCC3)cc1 | inactive | –
CCCS(=O)(=O)N1CCCC(C(=O)NCC2CCCO2)C1 (configuration not stated) | inactive | –
COc1ccc(S(=O)(=O)NC2(C(F)(F)F)N=C3SCCN3C2=O)cc1 (configuration not stated) | inactive | –
Nc1nc2c(nc(Br)n2[C@@H]2O[C@H]3COP(=O)(O)O[C@H]3[C@@H]2O)c(=O)[nH]1 | inactive | –

SMILES | AC50 | activity, negative = inhibition
COc1cccc(NC(=O)CSc2nnc(CN3CCOCC3)n2C)c1 | inactive | –
NC(=O)OCC(COC(N)=O)c1ccccc1 | inactive | –
Nc1nc(Nc2ccccc2)nc2c1ncn2[C@@H]1O[C@@H](CO)[C@H](O)[C@@H]1O | inactive | –
NC(=O)N[C@H]1NC(=O)NC1=O | – | -8.61% [at 25.6 µM]
COc1cc(NC(=S)NC(=O)c2c(OC)cccc2OC)ccc1NC(=O)c1cccs1 | 3.16 µM (active) | –
C/C(CCN1CCCCc2nc(C)c(C)cc21)=N\O[C@@H](C)CN1CCCc2nc(C)c(C)cc21 | 3.16 µM (active) | –
Cc1ccc(-c2nn3c(C)nnc3c3ccccc23)cc1S(=O)(=O)NCc1ccccc1 | inactive | –
Oc1cc(O)c2c(c1)O[C@H](c1ccc(O)c(O)c1)[C@H](O)C2 | inactive | –
O=C(O)[C@@H](O)[C@@H](O)[C@@H](O[C@H]1O[C@@H](CO)[C@@H](O)[C@@H](O)[C@@H]1O)[C@@H](O)CO | inactive | –
COC(=O)Nc1nc2ccc(C(=O)c3ccccc3)cc2[nH]1 | inactive | –
COc1cccc(C(=O)Nc2ccc(-c3nnc(-c4ccco4)o3)cc2)c1 | 4.47 µM (active) | –
CNc1cc(-c2ccccc2C)ncn1 | inactive | –
Cc1cnc(CNc2ncnc3ccc(-c4ccccc4C(F)(F)F)cc23)cn1 | 2 µM (active) | –
O=C(CCCCCn1c(=O)[nH]c2ccsc2c1=O)NCc1ccc2c(c1)OCO2 | 0.631 µM (active) | –
COc1ccc2[nH]c(=O)c(NC(N)=S)nc2c1 | inactive | –
COc1ccc(C2(CNC(=O)/C=C/c3ccco3)CCCC2)cc1OC | 3.55 µM (active) | –
Cc1cc[n+](CC(=O)Nc2cc(C(F)(F)F)ccc2Cl)cc1 | inactive | –
CCN(CC)c1ccc(C(=O)OCc2cc(=O)oc3cc(O)ccc23)cc1 | 6.31 µM (active) | –
CCC(=O)c1ccc2c(c1)N(CCCN(C)C)c1ccccc1S2 | inactive | –
Oc1cc(O)c2c(c1)O[C@H](c1ccc(O)c(O)c1)[C@@H](O)[C@@H]2c1c(O)cc(O)c2c1O[C@@H](c1ccc(O)c(O)c1)[C@H](O)C2 | – | -13.1% [at 11.4 µM]
Nc1ccn([C@@H]2CC[C@H](CO)O2)c(=O)n1 | inactive | –
CC1(O)c2ccccc2C(=O)N1CCc1ccccc1F (configuration not stated) | inactive | –
O=C(O)[C@@H](O)[C@@H](O)[C@@H](O)[C@@H](O)c1nc2ccccc2s1 | – | -23.6% [at 11.4 µM]
COCCNc1ccnc(-c2ccccc2C)n1 | inactive | –
CCC(C)N1C(=O)S/C(=C/c2ccc(Sc3nc4ccccc4[nH]3)o2)C1=O (configuration not stated) | 1.12 µM (active) | –

SMILES | AC50 | activity, negative = inhibition
CCN(CC)c1ccc(N2C(=O)/C(=C/c3cccnc3)SC2=S)cc1 | 5.62 µM (active) | –
CC(=O)OC[C@@H]1O[C@@H](O/N=C2/C[C@@H](O)[C@@H](O)[C@@H]3[C@H]4C(=O)N(c5ccc(F)cc5F)C(=O)[C@@H]4CC[C@H]23)[C@H](OC(C)=O)[C@H](OC(C)=O)[C@@H]1OC(C)=O | – | -23.8% [at 11.4 µM]
CN[C@H]1[C@@H](O[C@@H]2[C@H](O[C@@H]3[C@@H](O)[C@@H](O)[C@@H](N=C(N)N)[C@@H](O)[C@@H]3N=C(N)N)O[C@H](C)[C@@]2(O)C=O)O[C@@H](CO)[C@@H](O)[C@H]1O | – | -11.4% [at 25.6 µM]
COc1ccc(CNc2ccnc(-c3ccc(N(C)C)cc3)n2)c(OC)c1 | 12.6 µM (active) | –
COc1ccc(-n2c(=O)cnc3cnc(N4CCNCC4)nc32)cc1 | inactive | –
COc1ccc(-c2cc(C3CCN(c4cc(Cl)nc(N)n4)CC3)[nH]n2)cc1 | 28.2 µM (active) | –
COC(=O)[C@@H]1C[C@H]1[C@@H](NC(=O)c1cccnc1)c1ccccc1 | 10 µM (active) | –
CC[C@](N)(CCC(=O)O)C(=O)O | inactive | –
CCOC(=O)c1ccc(-c2ccc(/C=C(\C#N)C(=O)NCC3CCCO3)o2)cc1 (configuration not stated) | 20 µM (active) | –
Cc1ccc(CN2CC34C=CC(O3)C(C(=O)NCc3ccco3)C4C2=O)cc1 (configuration not stated) | 8.91 µM (active) | –
COc1ccccc1CNc1ncncc1-c1ccccc1Cl | 0.2 µM (active) | –
C[C@@H](CSC(=N)N)C(N)=O | – | -8.21% [at 11.4 µM]
COc1ccccc1N1CCN(c2nc3c(C)cccn3c(=O)c2C=O)CC1 | 15.8 µM (active) | –
CN1C(C(=O)Nc2ccccn2)=C(O)c2sccc2S1(=O)=O | – | -6.16% [at 25.6 µM]
O=C(Nc1ccccc1N1CCN(C(=O)c2ccc(Cl)cc2)CC1)c1cc(Br)ccc1Cl | 3.98 µM (active) | –
O=C(N/N=C/c1cc([N+](=O)[O-])ccc1N1CCNCC1)c1ccc([N+](=O)[O-])cc1 | inactive | –
Cc1nc2nc(C)c(CCC(=O)NCCCN3CCN(c4cccc(Cl)c4)CC3)c(C)n2n1 | inactive | –
COc1ccc(CNc2ncncc2-c2ccc(C(=O)N(C)C)cc2)c(OC)c1 | 0.501 µM (active) | –
Cc1cccc(C(=O)NN(C)c2nc(-c3ccccc3)nnc2C(F)(F)F)c1 | inactive | –
c1ccc(CN2CC[C@@H](CNc3ncnc4ccccc34)C2)cc1 | – | -19.3% [at 11.4 µM]
OC1CC2CC[C@H](C1)N2CCCN1c2ccccc2Sc2ccc(Cl)cc21 (some centres not stated) | – | -4.29% [at 11.4 µM]
C[C@@H](C(=O)Nc1ccc2ccccc2c1)[C@@H]1C[C@@]1(C)[C@@H](NC(=O)c1ccncc1Cl)c1ccccc1 | 10 µM (active) | –
COc1ccc(NC(=O)N2CC3(CCN(C(=O)c4ccco4)CC3)C2)cc1 | inactive | –
CCC(=O)Nc1cccc(NC(=O)c2cccc([N+](=O)[O-])c2)c1 | 22.4 µM (active) | –
CCOc1ccc(N(C(=O)/C=C/C(=O)Nc2cc(C)on2)C(C(=O)NC2CCCC2)c2ccccc2C)cc1 (configuration not stated) | 0.891 µM (active) | –

SMILES | AC50 | activity, negative = inhibition
CC(C)(C)Nc1nc(N2CCCC2)nc(N2CCCC2)n1 | – | 11.3% [at 2.29 µM]
CCOC(=O)c1c2ccc(OCC(=O)N/N=C/c3ccc(Cl)cc3)cc2n2ccccc12 | – | -26.7% [at 2.29 µM]
C[C@H]1O[C@@H](CC(=O)O)Cc2c1c(O)c1c(O)cc(-c3cc(=O)c4c(=O)c5c(c(=O)c=4c3=O)C[C@H](CC(=O)O)O[C@@H]5C)c(O)c1c2O | – | -6.62% [at 11.4 µM]
CS(=O)(=O)Nc1cccc(-c2cncnc2Nc2ccccc2)c1 | 0.501 µM (active) | –
CC(C)(C)c1ccc(C(=O)c2c[nH]c(C(=O)NCCCn3ccnc3)c2)cc1 | 0.282 µM (active) | –
Cc1ccc(NC(=O)/C(=C\c2cccnc2)NC(=O)c2ccco2)cc1 | inactive | –
OC[C@@H]1O[C@@H](O)[C@H](N=Cc2ccc3c(c2)OCO3)[C@@H](O)[C@@H]1O | – | -4.87% [at 11.4 µM]
N[C@H](C(=O)O)c1ccc(C(=O)O)cc1 | inactive | –
COc1ccc(C(=O)N2CCC3(CCN(C(=O)Nc4cccc(F)c4)CC3)CC2)cc1 | inactive | –
Cc1ccccc1OCC(O)Cn1c2ccccc2c2ccccc21 (configuration not stated) | 12.6 µM (active) | –
Nc1ccc(S(=O)(=O)Nc2ccc(Cl)nn2)cc1 | – | -19.2% [at 25.6 µM]
CC(C)=CCC/C(C)=C/CO/N=C1/C[C@@H](O)[C@@H](O)[C@@H]2[C@@H]3C(=O)N(C4CCCCC4)C(=O)[C@H]3CC[C@@H]12 | – | -27% [at 11.4 µM]
O=C(NNC(=O)c1cc2cc3ccccc3nc2s1)c1cccc(Cl)c1 | inactive | –
CCC[C@@H]1C[C@@]1(CCC)C(NC(=O)c1cccs1)c1ccc(Cl)cc1 (some centres not stated) | 6.31 µM (active) | –
Cc1sc(NC(=O)c2ccco2)c(C(c2cccnc2)N2CCCC2)c1C (configuration not stated) | 1.58 µM (active) | –
CCOC(=O)N/N=C/c1ccccc1F | inactive | –
COc1ccc2[nH]cc(C=O)c2c1 | inactive | –
O=C(O)[C@@H]1[C@@H](C(=O)O)[C@]23C[C@@]2(C(=O)O)[C@]2(C(=O)O)CCC3=C3CCCC312 | – | 7.71% [at 11.4 µM]
CCOc1ccccc1NC(=O)CCC(=O)O | inactive | –
COc1ccc(Oc2ncc3nc(-c4ccc(F)cc4)c(=O)n(Cc4cccs4)c3n2)cc1 | 15.8 µM (active) | –
Cc1cnc(CNc2cc(-c3ccccc3CN(C)C)ncn2)cn1 | inactive | –
Clc1ccc(N2CCCCCC2)nn1 | inactive | –
